# Laboratory results taken from PubChem BioAssay AID1347075 (National Center for Advancing Translational Sciences (NCATS), 2019).
# Screen size: about 400,000 compounds; about 5,500 (1.4%) were called active. Roughly 9% stayed inconclusive and do not appear here. The list comes from a sample in which actives are over-represented; it also holds similar structures and randomly drawn compounds. Values without a mark were called inactive. Calls come from the whole dose curve; as a rule, active = well fitted cell-killing curve with a large enough effect; inconclusive = small, poorly fitted or top-dose-only effect, or effect the other way; inactive = flat fitted curve, though single readings scatter.
# Test: qHTS assay for MDR1-selective chemotherapeutics: Primary screen using the parental adenocarcinoma cell KB-3-1; note: nearly all actives have a fitted effect of over 60% in size
# Conditions: KB-3-1 viability, CellTiter-Glo ATP luminescence, 72 h; series mostly up to 46.1 µM; activity change, negative = cytotoxic: at the top concentration
# Description: A prime difficulty in effectively treating cancer is the development of cellular resistance to multiple structurally unrelated anticancer drugs, a phenomenon known as multidrug resistance (MDR). […] Numerous strategies to overcome P-gp-mediated MDR have been explored, including the design of drugs that evade recognition and efflux, and development of inhibitors to block efflux and restore drug accumulation. […] An alternative approach is to exploit resistance by identifying drugs that target MDR cells over the non-resistant parental cells from which they were selected. […] The development of MDR1-selective agents represents a new strategy for resolving multidrug resistance, as it remains a long-standing clinical challenge for cancer chemotherapy.
# Our goal is to identify compounds that selectively kill P-gp-expressing MDR cells. We will identify MDR1-selective compounds by comparing toxicity of compounds in the screening library against parental, drug-naive (KB-3-1) adenocarcinoma cells as well as their drug-selected MDR sub-line (KB-V1). The differential toxicity of compounds against these two cell lines will be used to identify MDR1-selective compounds, whose cytotoxicity is potentiated, rather than diminished, by P-gp expression. This assay will be utilized to conduct a quantitative high-throughput screen (qHTS) in collaboration with the NIH Chemical Genomics Center to identify selective agents, and probe hits arising from the screen will be validated using secondary assays and characterized through a well-established follow-up research program. This screen was run against the entire NCGC library collection of about 400,000 compounds.
# NIH Molecular Libraries Probe Production Network [MLPCN]
# NIH Chemical Genomics Center [NCGC]
# PI: Michael Gottesman PhD, National Cancer Institute, NIH
# Briefly, 5 microL of media containing either KB-3-1 cells (columns 1-2, 4-48) are dispensed into Greiner white, treated solid-bottom 1536-well assay plates (media-only control is added to column 3). Compounds are then transferred via Kalypsys pin tool equipped with 1536-pin array (10 nL slotted pins, V&P Scientific, San Diego, CA). Following addition of compound, the plates are incubated at 37 degrees C for 72 hours. CellTiter-Glo (2.5 µL/well) is then added, and the plates are read in a ViewLux reader (Perkin-Elmer, clear luminescence filter, 1 second exposure, 1x binning) following a 10 minute incubation. All cells are dispensed in DMEM phenol-red free media containing 10% FBS.
# Library plates were screened starting from the lowest and proceeding to the highest concentration. Vehicle-only plates, with DMSO being pin-transferred to columns 5-48, will be inserted uniformly at the beginning and the end of each library in order to monitor and record any shifts in the background, which can be affected by reagent dispensers or loss in enzyme activity over time. Screening data will be corrected, normalized, and concentration-effect relationships will be derived by using publicly-available NCGC, NCATS curve fitting algorithms (http://ncgc.nih.gov/pub/openhts).
# % is set by controls: 0 for no effect and ±100 for the full control effect; potency is the fitted concentration of half-maximal effect.
SMILES,"activity change, negative = cytotoxic",Potency
COc1ccc(CCNC(=O)c2ccc(-n3c(C)cc4c3CCCC4)cc2)cc1OC,2.17%,
CCOc1ccc(NC(=O)CCC(=O)N2CC(C)Oc3ccc(C)cc32)cc1 (centres undefined),-8.02%,
Cc1ccc(S(=O)(=O)N(CC(=O)Nc2cccc([N+](=O)[O-])c2)Cc2ccc(Cl)cc2)cc1,-5%,
Cc1ccc(C)c(N2CCN(C(=O)Cc3c(C(=O)O)c(C)cn3C)CC2)c1,6%,
CCC(C(=O)Nc1cc(OC)ccc1OC)n1c(=O)c(C(F)(F)F)nc2ccccc21 (centres undefined),7.88%,
CCCCn1c(CNC(=O)C23CC4CC(CC(C4)C2)C3)nnc1SCC(=O)Nc1ccc(C)cc1,-2.31%,
Cc1ccc2oc(C(=O)Nc3ccc(S(=O)(=O)N4CCCCCC4)cc3)cc(=O)c2c1,25.6%,
Cc1cccc2sc(N(CCCN(C)C)C(=O)CCS(=O)(=O)c3ccccc3)nc12,,20.6 µM (active)
N#Cc1ccc(OC2=NS(=O)(=O)c3ccccc32)cc1,-6.03%,
CCN1CCN(C(c2ccc(C)cc2)c2c(O)cc(C)n(Cc3ccco3)c2=O)CC1 (centres undefined),6.42%,
CCc1ccccc1N1CN(Cc2ccco2)CNC1=S,2.61%,
CCCn1ccc2c(OCC(=O)NCc3ccc(F)cc3)cccc2c1=O,2.13%,
COc1cccc(C(=O)NCCS(=O)(=O)NCC2CCCO2)c1 (centres undefined),-6.43%,
C/C(=N\N)c1c(-c2ccccc2)c2cc(Br)ccc2[nH]c1=O,-0.927%,
COc1ccccc1/C=N/N1CCN(Cc2ccccc2Cl)CC1,-4.62%,
CCCC1=Nc2cc(C(=O)NCc3ccco3)ccc2Sc2ccccc21,,5.8 µM (active)
Nc1nnc2c(C(F)(F)F)nc3ccccc3n12,-3.46%,
CCn1c2ccccc2c2cc(NC(=O)COc3ccc(C)cc3C)ccc21,-5.72%,
COc1ccc(C)cc1Nc1nc2ccccc2c2nnc(C)n12,-1.35%,
COC(=O)c1ccccc1S(=O)(=O)Nc1ccc(OC)cc1,0%,
O=C(Cn1c(=O)n(Cc2ccccc2)c(=O)c2sc3ccccc3c21)Nc1ccccc1F,-3.72%,
O=C(NC1=CC(=O)c2ccccc2C1=O)c1ccccc1,,16.4 µM (active)
Cc1nn(Cc2ccc(Cl)cc2)c(Cl)c1/C=N/NC(=O)CNc1ccccc1F,-11.9%,
Cc1cccc2c(=O)cc(CSc3ccccc3NC(=O)C(C)C)[nH]c12,0%,
CC1CCCCN1S(=O)(=O)c1ccc(S(=O)(=O)N(CC(=O)Nc2ccccc2)Cc2cccs2)cc1 (centres undefined),-1.56%,
Cc1nn(-c2ccccc2)c(C)c1NC(=O)CCl,,14.6 µM (active)
O=c1cc(COc2cccc(C(F)(F)F)c2)nc2sc3c(n12)CCCC3,14.6%,
O=c1[nH]c(CCl)nc2cc(-c3ccc(Cl)cc3)sc12,,9.2 µM (active)
CS(=O)c1ccc(/C=C2\C=Cc3ccccc32)cc1 (centres undefined),32.2%,
